In PubChem BioAssay (Tox21):
Values joined by “and” are separate entries in the source; they are usually repeats but may differ in a detail not shown here. Identical values can stand only once. Results filed as inconclusive are left out. Where a call stands in place of a potency, no number is given. A structure can be active in one record and inactive in another. Active and inactive are the calls of the source. Unless noted, the call rests on the fitted dose curve.

Assays:
[1] = Nuclear factor erythroid 2-related factor 2/antioxidant responsive element (Nrf2/ARE) small molecule agonists: qHTS cell viability counter screen in human keratinocytes (AID 1919968; active means well fitted curve in the direction sought with a large enough effect in the repeat runs; an effect the other way counts as inactive or inconclusive; further: nearly all actives have a fitted effect of over 55% in size; further: potency means the concentration at half of the fitted maximal effect)
Procedure, shortened: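 KeratinoSens cells (HaCaT keratinocytes stably carrying an ARE-luciferase reporter) were seeded at 1,500 cells/well and rested 5 h at 37 C/5% CO2. They were then exposed to compounds in DMSO for 23 h. Viability was read by CellTiter-Fluor fluorescence after 1 h.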

[2] = Nuclear factor erythroid 2-related factor 2/antioxidant responsive element (Nrf2/ARE) small molecule agonists: luciferase reporter gene qHTS assay in human keratinocytes (AID 1919969); further: nearly all actives have a fitted effect of over 35% in size
[3] = molecular target: Gonadotropin-releasing hormone receptor (Homo sapiens) (UniProt P30968); test: Human gonadotropin-releasing hormone receptor (GnRHR) small molecule agonists, calcium flux assay in GnRHR-HEK293 cells (AID 1920063); further: nearly all actives have a fitted effect of over 35% in size
Procedure, shortened: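 HEK293 cells stably expressing human GnRHR were plated 18 h at 37 °C, loaded with calcium dye 1 h at 37 °C, then given compound in agonist mode; fluorescence (Ex/Em 480/540) read kinetically for 3 min at 1 s intervals.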

[4] = molecular target: KiSS-1 receptor (Homo sapiens) (UniProt Q969F8); test: Human kisspeptin (KISS1R) small molecule agonists, calcium flux assay in KISS1R-HEK293 cells (AID 1920064; active means well fitted curve in the direction sought with a large enough effect in the repeat runs; an effect the other way counts as inactive or inconclusive)
Procedure, shortened: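 HEK293 cells stably expressing human KISS1R were plated 18 h at 37 °C, loaded with calcium dye for 1 h at 37 °C, then given compound by pin tool. Fluorescence (Ex/Em 480/540) was read kinetically for 3 min.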

[5] = G protein-coupled receptor (GPCR) small molecule agonists, calcium flux assay: HEK293 wild type cell line counter screen (AID 1920065)
Procedure, shortened: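 Cells were plated and cultured 18 h at 37 C/5% CO2, then loaded with calcium dye for 1 h at 37 C. Compounds in DMSO were pin-transferred in agonist mode, and fluorescence (Ex/Em 480/540) was read kinetically for 3 min at 1 s intervals.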

[6] = p53 small molecule agonists, cell-based qHTS assay with human liver microsomes (AID 1963577);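 further: p53 response element beta-lactamase reporter cells with liver microsomes plus NADPH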
Procedure, shortened: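 16 h, 37 C exposure of p53RE-bla cells to compounds with human liver microsomes and NADPH (0.5 mg/mL final each); detection via LiveBLAzer mixture, 2 h dark at room temperature.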

[7] = p53 small molecule agonists, cell-based qHTS assay with rat liver microsomes (AID 1963578)
Procedure, shortened: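 With rat liver microsomes and NADPH present (0.5 mg/mL final each), p53RE-bla cells are treated with compound for 16 h at 37 C. LiveBLAzer detection mixture is then applied for 2 h at room temperature in the dark.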

[8] = p53 small molecule agonists, cell-based qHTS assay with human liver microsomes: qHTS cell viability counter screen (AID 1963579); further: nearly all actives have a fitted effect of over 45% in size
Procedure, shortened: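 In this multiplexed counter screen, the reporter plates were subsequently treated with CellTiter-Glo so that cell viability, reflected by luminescence, could be recorded for p53RE-bla cells dosed 16 h with compounds under microsomal activation (HLM and NADPH).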

[9] = p53 small molecule agonists, cell-based qHTS assay: qHTS cell viability counter screen (AID 1963581); further: nearly all actives have a fitted effect of over 45% in size
Procedure, shortened: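 p53RE-bla HCT-116 cells were exposed to compounds for 16 h at 37 C; after the beta-lactamase FRET read in the same wells, CellTiter-Glo was added and luminescence (intracellular ATP) read after 30 min at room temperature.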

[10] = molecular target: 5-hydroxytryptamine receptor 2A (Homo sapiens) (UniProt P28223); test: 5-hydroxytryptamine receptor 2A (HTR2A) small molecule antagonists, cell-based qHTS assay (AID 1963586); further: nearly all actives have a fitted effect of over 45% in size; further: potency means the concentration at half of the fitted maximal effect
Procedure, shortened: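 Antagonist-mode intracellular calcium assay: DOI (4 nM) added after 5 min compound pre-incubation at room temperature to dye-loaded HTR2A-CHO cells. Fluorescence followed for 3 min, sampled every second.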

[11] = molecular target: 5-hydroxytryptamine receptor 2A (Homo sapiens) (UniProt P28223); test: 5-hydroxytryptamine receptor 2A (HTR2A) small molecule agonists, cell-based qHTS assay (AID 1963587); further: nearly all actives have a fitted effect of over 30% in size
Procedure, shortened: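 Kinetic calcium-flux fluorescence (2 min, 1 sec intervals) after compound addition in agonist mode. HTR2A-CHO cells were cultured 18 h, then dye-loaded 1 h at 37 C.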

[12] = molecular target: Muscarinic acetylcholine receptor M1 (Homo sapiens) (UniProt P11229); test: Cholinergic receptor muscarinic 1 (CHRM1) small molecule antagonists, cell-based qHTS assay (AID 1963588); further: nearly all actives have a fitted effect of over 40% in size
Procedure, shortened: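 CHRM1-CHO calcium-flux assay, antagonist mode. Cells were seeded 18 h, dye-loaded 1 h at 37 C and given compound for 5 min at RT, then acetylcholine was added at 50nM. FDSS fluorescence was read 3 min; 15 concentrations, three runs.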

[13] = cAMP Responsive Elements (CRE) small molecule agonists, cell-based qHTS assay (AID 1963590)
Procedure, shortened: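 CRE-bla HEK 293T cells in DMEM with 10% dialyzed FBS, NEAA, pyruvate and 25 mM HEPES were plated 18 h at 37 C/5% CO2, then exposed to compounds in DMSO for 3 h before LiveBLAzer B/G FRET substrate addition.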

[14] = cAMP Responsive Elements (CRE) small molecule antagonists, cell-based qHTS assay (AID 1963591; active means well fitted inhibition curve with a large enough effect in the signal ratio in the repeat runs, not every such curve was filed as active; the % refers to the signal ratio)
Procedure, shortened: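 CRE-bla HEK293T cells were plated 18 h at 37 °C/5% CO2, pinned with compound in DMSO, then stimulated with NKH477 at 0.25 uM final for 3 h. LiveBLAzer B/G FRET substrate was added and plates incubated 2 h at room temperature.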

[15] = molecular target: Beta-2 adrenergic receptor (Homo sapiens) (UniProt P07550); test: Adrenergic beta2 receptor (ADRB2) small molecule antagonists, cell-based qHTS assay (AID 1963592); further: series mostly up to about 92 µM; nearly all actives have a fitted effect of over 50% in size
Procedure, shortened: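 Cells (CHO, stable ADRB2 overexpression) incubated 18-20hr at 37C; compounds added from DMSO; agonist mix (1nM isoproterenol, 100uM IBMX, 25uM Ro-20-1724) added; 0.5hr RT; d2-cAMP and anti-cAMP-cryptate added; 1hr RT; 665/615 nm read.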

[16] = molecular target: Beta-2 adrenergic receptor (Homo sapiens) (UniProt P07550); test: Adrenergic beta2 receptor (ADRB2) small molecule agonists, cell-based qHTS assay (AID 1963593);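 further: CHO cells stably overexpressing human ADRB2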
Procedure, shortened: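 CHO cells stably over-expressing ADRB2 were plated overnight at 37C, then dosed with compounds plus a stimulation mix containing 100uM IBMX and 25uM Ro-20-1724 for 0.5hr at room temperature. cAMP was measured by HTRF competition, 1hr.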

[17] = molecular target: D(2) dopamine receptor (Homo sapiens) (UniProt P14416); test: Dopamine D2 receptor (DRD2) small molecule agonists, cell-based qHTS assay (AID 1963594); further: nearly all actives have a fitted effect of over 35% in size
Procedure, shortened: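 cAMP accumulation in DRD2-HEK293 cells measured by HTRF after 1 h detection; compounds added 10 min before NKH477 (200nM […]) forskolin-analogue stimulation, 30 min at room temperature, with Ro20-1724 present at 0.1 mM final.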

[18] = molecular target: D(2) dopamine receptor (Homo sapiens) (UniProt P14416); test: Dopamine D2 receptor (DRD2) small molecule antagonists, cell-based qHTS assay (AID 1963595; active means well fitted inhibition curve with a large enough effect in the signal ratio in the repeat runs, with a control signal flat; the % refers to the signal ratio)
Procedure, shortened: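 HEK293 cells stably expressing DRD2 were preincubated with 0.1 mM Ro20-1724, then with compound for 10 min at room temperature. Cells were stimulated with 200 nM NKH477 plus 12 nM quinpirole for 30 min, and cAMP was read by HTRF.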

[19] = molecular target: Muscarinic acetylcholine receptor M1 (Homo sapiens) (UniProt P11229); test: Cholinergic receptor muscarinic 1 (CHRM1) small molecule agonists, cell-based qHTS assay (AID 1963589); further: nearly all actives have a fitted effect of over 35% in size
Procedure, shortened: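 CHO cells stably expressing human CHRM1, seeded 18 h at 37 C/5% CO2, dye-loaded 1 h at 37 C, then given compound in agonist mode; intracellular calcium fluorescence read kinetically at 1 s intervals. Fifteen concentrations, three independent runs.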

D(2) dopamine receptor (Homo sapiens), sequence (P14416 whole entry, looked up): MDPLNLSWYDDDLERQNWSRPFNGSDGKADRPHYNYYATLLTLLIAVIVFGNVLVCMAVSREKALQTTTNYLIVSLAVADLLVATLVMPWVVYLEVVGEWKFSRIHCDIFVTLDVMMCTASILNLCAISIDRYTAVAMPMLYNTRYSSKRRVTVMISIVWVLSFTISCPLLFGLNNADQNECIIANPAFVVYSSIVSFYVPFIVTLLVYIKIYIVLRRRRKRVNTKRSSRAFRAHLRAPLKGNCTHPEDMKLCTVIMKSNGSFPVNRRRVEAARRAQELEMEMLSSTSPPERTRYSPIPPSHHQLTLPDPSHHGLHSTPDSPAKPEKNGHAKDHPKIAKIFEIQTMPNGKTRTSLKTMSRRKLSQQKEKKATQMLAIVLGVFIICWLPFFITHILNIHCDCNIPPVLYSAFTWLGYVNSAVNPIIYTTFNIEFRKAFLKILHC
5-hydroxytryptamine receptor 2A (Homo sapiens), sequence (P28223 whole entry, looked up): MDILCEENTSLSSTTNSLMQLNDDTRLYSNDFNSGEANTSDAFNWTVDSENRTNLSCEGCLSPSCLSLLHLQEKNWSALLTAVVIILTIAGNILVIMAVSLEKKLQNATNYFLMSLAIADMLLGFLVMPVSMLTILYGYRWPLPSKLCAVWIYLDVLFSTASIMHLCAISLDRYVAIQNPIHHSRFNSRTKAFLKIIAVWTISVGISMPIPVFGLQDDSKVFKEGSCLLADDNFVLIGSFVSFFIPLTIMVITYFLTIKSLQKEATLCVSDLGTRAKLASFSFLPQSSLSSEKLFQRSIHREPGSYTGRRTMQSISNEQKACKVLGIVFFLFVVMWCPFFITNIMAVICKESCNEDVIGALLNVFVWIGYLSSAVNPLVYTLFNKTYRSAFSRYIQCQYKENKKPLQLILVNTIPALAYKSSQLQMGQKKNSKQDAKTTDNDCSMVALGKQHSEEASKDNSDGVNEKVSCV
Beta-2 adrenergic receptor (Homo sapiens), sequence (P07550 whole entry, looked up): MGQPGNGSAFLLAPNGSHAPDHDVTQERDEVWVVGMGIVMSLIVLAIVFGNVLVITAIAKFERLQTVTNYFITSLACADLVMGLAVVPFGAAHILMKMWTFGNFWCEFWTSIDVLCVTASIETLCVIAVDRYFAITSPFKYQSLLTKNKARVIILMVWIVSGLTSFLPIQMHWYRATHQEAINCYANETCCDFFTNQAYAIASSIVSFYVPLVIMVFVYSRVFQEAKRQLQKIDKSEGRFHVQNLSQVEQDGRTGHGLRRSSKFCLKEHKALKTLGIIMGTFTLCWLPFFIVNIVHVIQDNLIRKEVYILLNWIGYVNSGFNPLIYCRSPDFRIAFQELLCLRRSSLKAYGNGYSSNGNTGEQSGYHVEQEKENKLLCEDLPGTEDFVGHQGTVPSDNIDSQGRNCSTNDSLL
Gonadotropin-releasing hormone receptor (Homo sapiens), sequence (P30968 whole entry, looked up): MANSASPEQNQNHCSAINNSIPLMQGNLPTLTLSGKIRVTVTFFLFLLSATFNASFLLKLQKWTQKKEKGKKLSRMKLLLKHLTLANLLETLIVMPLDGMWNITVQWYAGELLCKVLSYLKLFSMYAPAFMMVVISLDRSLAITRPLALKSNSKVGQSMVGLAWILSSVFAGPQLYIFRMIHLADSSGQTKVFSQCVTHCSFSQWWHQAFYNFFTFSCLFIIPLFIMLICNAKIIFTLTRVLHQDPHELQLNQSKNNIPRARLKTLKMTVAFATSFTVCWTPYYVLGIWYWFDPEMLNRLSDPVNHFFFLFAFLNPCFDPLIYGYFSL
Muscarinic acetylcholine receptor M1 (Homo sapiens), sequence (P11229 whole entry, looked up): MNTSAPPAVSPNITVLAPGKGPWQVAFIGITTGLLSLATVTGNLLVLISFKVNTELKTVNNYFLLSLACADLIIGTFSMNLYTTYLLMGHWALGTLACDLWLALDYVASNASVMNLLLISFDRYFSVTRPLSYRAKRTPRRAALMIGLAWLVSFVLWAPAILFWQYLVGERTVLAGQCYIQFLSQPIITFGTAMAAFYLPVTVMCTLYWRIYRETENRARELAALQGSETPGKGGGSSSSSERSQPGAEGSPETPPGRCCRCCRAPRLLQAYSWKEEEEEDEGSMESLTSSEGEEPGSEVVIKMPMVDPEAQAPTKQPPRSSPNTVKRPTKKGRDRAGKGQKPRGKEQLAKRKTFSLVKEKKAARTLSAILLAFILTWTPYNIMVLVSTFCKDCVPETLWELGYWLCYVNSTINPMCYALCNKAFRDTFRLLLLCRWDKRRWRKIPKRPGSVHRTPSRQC
KiSS-1 receptor (Homo sapiens), sequence (Q969F8 whole entry, looked up): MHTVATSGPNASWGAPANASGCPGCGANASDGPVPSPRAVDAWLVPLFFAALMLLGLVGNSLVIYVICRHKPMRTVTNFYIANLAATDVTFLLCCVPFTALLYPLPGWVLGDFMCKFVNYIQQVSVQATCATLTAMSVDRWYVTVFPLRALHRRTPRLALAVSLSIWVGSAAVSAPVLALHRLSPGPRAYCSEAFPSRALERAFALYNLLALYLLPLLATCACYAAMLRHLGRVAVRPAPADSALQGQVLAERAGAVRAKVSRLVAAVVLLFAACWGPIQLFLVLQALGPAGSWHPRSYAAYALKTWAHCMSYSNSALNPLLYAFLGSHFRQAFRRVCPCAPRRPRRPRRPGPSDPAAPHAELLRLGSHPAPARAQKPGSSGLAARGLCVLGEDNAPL

Compound	Potency [1]	Potency [2]	Potency [3]	Potency [4]	Potency [5]	Potency [6]	Potency [7]	Potency [8]	Potency [9]	Potency [10]	Potency [11]	Potency [12]	Potency [13]	Potency [14]	Potency [15]	Potency [16]	Potency [17]	Potency [18]	Potency [19]
C=C(C)C1CC=C(C)C(OC(C)=O)C1 (stereo not given)	inactive	inactive	inactive	inactive	inactive	inactive	inactive	inactive	inactive	inactive and 3.75 µM (active)	inactive	inactive	inactive	inactive	inactive	inactive	inactive	inactive	–
CCc1ccc(O)cc1	inactive	inactive	inactive	inactive	inactive	inactive	inactive	inactive	inactive	inactive	inactive	inactive	inactive	inactive	inactive	inactive	inactive	inactive	inactive
O=C(O)CN(CC(=O)O)CC(=O)O	inactive	inactive	inactive	inactive	inactive	inactive	inactive	inactive	inactive	inactive	inactive	inactive	inactive	inactive	inactive	inactive	inactive	–	inactive
Cn1c(=O)c2[nH]cnc2n(C)c1=O	inactive	inactive	inactive	inactive	inactive	inactive	inactive	inactive	inactive	–	–	–	inactive	inactive	inactive	–	–	inactive	–
CN(C)C=O	inactive	inactive	inactive	inactive	inactive	inactive	inactive	inactive	inactive	–	–	–	inactive	inactive	inactive	inactive	inactive	inactive	–
O=c1[nH]cc(F)c(=O)[nH]1	5.65 µM (active) and inactive	inactive	inactive	inactive	inactive	inactive	inactive	inactive	inactive	–	–	–	inactive	inactive	inactive	–	inactive	inactive	–
O=CCc1ccccc1	inactive	inactive	inactive	inactive	inactive	inactive	inactive	inactive	inactive	inactive	inactive	inactive	inactive	inactive	inactive	inactive	inactive	–	inactive
